An excerpt weighted towards active compounds, which were near 2.5% of everything screened.
FLuc inh: blocks Photinus pyralis firefly luciferase activity. P08659. 2.2% of 72,000 active. Potency, µM (doses to about 57.1 µM), without a hit: at the top dose activity change, negative = inhibition, most hits filed as inhibitors. AID 411. purified firefly luciferase, luminescence, 8 min; active means well fitted inhibition curve with a large enough effect; inconclusive means small, poorly fitted or top-dose-only effect; further: nearly all actives have a fitted effect of over 40% in size
Target sequence (P08659 whole entry, looked up): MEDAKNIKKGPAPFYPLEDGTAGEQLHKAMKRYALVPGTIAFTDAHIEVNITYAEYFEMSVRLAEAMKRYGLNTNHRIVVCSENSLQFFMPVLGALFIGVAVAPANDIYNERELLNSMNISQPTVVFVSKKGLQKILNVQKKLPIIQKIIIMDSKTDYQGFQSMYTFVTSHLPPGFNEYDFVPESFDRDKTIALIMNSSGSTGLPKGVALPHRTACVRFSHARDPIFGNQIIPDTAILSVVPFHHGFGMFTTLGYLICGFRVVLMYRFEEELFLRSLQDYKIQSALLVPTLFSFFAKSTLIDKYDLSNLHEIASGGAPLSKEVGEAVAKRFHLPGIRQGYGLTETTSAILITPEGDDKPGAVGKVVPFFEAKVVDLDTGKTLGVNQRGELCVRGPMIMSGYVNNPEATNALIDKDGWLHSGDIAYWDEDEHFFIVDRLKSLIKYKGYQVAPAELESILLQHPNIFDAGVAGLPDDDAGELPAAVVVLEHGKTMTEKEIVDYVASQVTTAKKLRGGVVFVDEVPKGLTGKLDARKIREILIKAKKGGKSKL
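qHTS concentration-response profiling: light output of P. pyralis luciferase with luciferin and 10 uM ATP, imidazole buffer pH 7.2. Read by luminescence after 8-min room-temperature incubation.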
Bst PK mod: modulators of Bacillus stearothermophilus pyruvate kinase. purified pyruvate kinase, luminescence ATP production; ribose 5-phosphate activator present at AC10. Potency, µM. AID 361. 1.2% of 51,000 active; in the data active means potency below about 11 µM; inconclusive means mostly about 12 µM to 25 µM;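 the screen sought inhibitors and activators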;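 further: scaled between full activation by ribose 5 phosphate and full inhibition by luteolin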
* hit, by the source's call; i = inactive; ? = inconclusive; . = no result given; [ ] = dose if it differs, or a comment. Unless noted, on the % scale 0 is the no-effect control and ±100 the full control effect; potency means the concentration at half of the fitted maximal effect.

SMILES	FLuc inh	Bst PK mod
Clc1ccc([C@@H](c2ccccc2Cl)C(Cl)Cl)cc1	-4.9%	.
CN1[C@@H]2CC[C@H]1CC(OC(=O)[C@@H](CO)c1ccccc1)C2 (stereo not given in full)	1.5%[11.4 µM]	.
CCN(CC)C(=O)Cn1cnc2ccccc2c1=O	0.2%	>57
Cc1c(CCC(=O)O)c(=O)oc2cc3occ(-c4ccc(F)cc4)c3cc12	-1.0%	8.31*
O=C(O)CNCCc1ccccc1	1.3%[11.4 µM]	.
CN(c1ccccc1C(=O)Nc1ccc2c(c1)OCO2)S(C)(=O)=O	-1.4%	>57
Cc1cc2n(n1)C(c1ccccc1)Nc1ccccc1-2 (stereo not given)	4.5%	.
C/C(=C\COc1cc(=O)[nH]c2ccccc12)CC[C@@H](O)C(C)(C)O	-2.0%[11.4 µM]	.
O=C(O)[C@@H]1[C@@H](C(=O)NCc2cccnc2)[C@@H]2C=C[C@@H]1O2	-0.4%[11.4 µM]	.
Cc1cc2n(n1)C(c1ccc(N(C)C)cc1)Nc1ccccc1-2 (stereo not given)	25.1µM*	?
COc1ccccc1NC=C1C(=O)OC(C)(C)OC1=O	15.8µM*	.
N=C1CCC[C@@H]1C(=S)SCCC(N)=O	0.6%[11.4 µM]	.
c1ccc(-c2noc(-c3ccc4c(c3)OCO4)n2)nc1	0.794µM*	0.861*
COc1cc2c(cc1OC)CN(C(=O)C(C)(C)C)CC2	0.1%	.
Nc1c(C(=O)Nc2ccc3c(c2)OCCO3)nnn1CCc1ccccc1	15.8µM*	.
CC(C)(C)n1ncc2c(=O)n(CC(=O)NCc3ccccc3Cl)cnc21	25.1µM*	.
CC(=O)c1cccc(NC(=O)c2cc3ccccn3n2)c1	3.16µM*	.
COc1cc(NCC[C@@H]2CCCCN2)c2ncccc2c1	-1.4%[11.4 µM]	.
COc1ccccc1C(=O)Nc1ccc2c(c1)OCO2	25.1µM*	.
Cc1noc(C)c1COC(=O)c1ccc(-c2nc3ccccc3s2)s1	8.4%	>57
COC(=O)[C@@H]1O[C@@H](SCCN)[C@@H](O)[C@H](O)[C@H]1O	4.2%[11.4 µM]	.
O=C(O)c1cccc(-n2nnnc2SCc2ccccn2)c1	0.4%	>57
CS(=O)(=O)c1cccc(C(=O)NCc2ccccc2)c1	0.6%	>57
COc1ccc(C)cc1NC(=O)c1nnn(CCc2ccccc2)c1N	2.5%	.
CC(C)(C)c1ccc(-c2noc(CCC(N)=O)n2)cc1	12.6µM*	i
SMILES	FLuc inh	Bst PK mod
COc1ccc(-c2cc(C(=O)N3CCN(c4ccccn4)CC3)c3ccccc3n2)cc1	1.26µM*	2.16*
COc1ccc(CNc2nc(-c3c(C)noc3C)nc3ccccc23)c(OC)c1	1.2%[2.29 µM]	.
c1csc(-c2nn3c(-c4ccncc4)nnc3s2)c1	-0.4%	.
O=C1N=C(N2CCOCC2)S/C1=C1\C(=O)N(Cc2ccccc2)c2ccccc21	-17.8%	.
COc1cc(O)c2c(=O)cc(-c3ccccc3)oc2c1	-4.0%[11.4 µM]	.
N#CC1=C(N)NC(SCc2ccccc2)=C(C#N)C12CCCCC2	-1.1%	.
COc1ccc(NC(=O)c2ccco2)c(OC)c1	-7.4%	>57
O=C(NCCN1CCOCC1)c1cc2ccccc2o1	5.4%	>57
CC(C)(C)c1ccc(O)c(CN(Cc2cc(C(C)(C)C)ccc2O)C2CCCCC2)c1	5.2%[11.4 µM]	.
CCCCNc1ncnc2c1cnn2-c1ccccc1	12.6µM*	.
CC1CCN(CC[C@@H]2CCCN2S(=O)(=O)c2cccc(O)c2)CC1	-5.1%	.
O=C(NCc1cccs1)Nc1cccs1	-4.3%	>57
CCN1C(=O)[C@H]2[C@H]3[C@H](O)[C@H](O)C/C(=N/O[C@@H](C)CN4CCCCc5nc(C)c(C)cc54)[C@@H]3CC[C@@H]2C1=O	-0.1%[11.4 µM]	.
CCNc1ncc2nc(C)c(=O)n(Cc3cccs3)c2n1	0.7%[11.4 µM]	.
CN(C)S(=O)(=O)N1CCC(c2ccc(F)cc2)C(COc2ccc3c(c2)OCO3)C1 (stereo not given)	0.3%	>57
CCOC(=O)Cc1nc2ccccc2[nH]1	-0.9%	>57
CC(C)[C@@H]1O[C@H](/C=C\c2ccccc2)OCC1(C)C	0.2%[11.4 µM]	.
CN(C)S(=O)(=O)c1ccc(C(=O)Nc2ccc(OCC(=O)N3CCOCC3)cc2)cc1	15.8µM*	.
CN(C)C(=O)CCc1nc(-c2ccc(C(C)(C)C)cc2)no1	1.8%	>57
COc1ccc2c(c1)S/C(=C\C(=O)c1ccncc1)N2C	5.01µM*	.
O=C(Nc1ccc(CN2CCOCC2)cc1)c1cccs1	25.1µM*	.
COc1ccc2[nH]c3c(c2c1)CCn1c-3nc2ccccc2c1=O	0.631µM*	0.196*
c1cncc(-c2noc(-c3ccco3)n2)c1	-12.3%	.
CC(C)c1cc(C(F)(F)F)n2nc(C(=O)Nc3ccc4c(c3)OCO4)cc2n1	20µM*	.
Fc1cccc(Cl)c1/C=N\N=C1c2ccccc2-c2ccccc21	-1.1%[11.4 µM]	.
SMILES	FLuc inh	Bst PK mod
O=C(Cc1cc(=O)[nH]c(=O)[nH]1)N1CCC(Cc2ccccc2)CC1	10µM*	.
CCOC(=O)c1cnc(SCc2nc(N)nc(Nc3ccccc3)n2)nc1N	-13.6%	>57
N#CCSc1nc2cc(C(=O)N3CCC(C(N)=O)CC3)ccc2c2nc3ccccc3n12	-2.6%	0.467*
C/C(=N\O)c1ccc2c3c([nH]c2c1)CCCC3	15.8µM*	.
CCCCc1c(O)c2ccccc2[nH]c1=O	-0.1%	>57
O=C(Nc1cccc(Cl)c1N1CCCC1)c1cc2ccccc2o1	-0.3%	.
COc1cccc(NC(=O)Nc2cccs2)c1	15.8µM*	i
COc1ccc2nc(N3CCCCC3)c(C#N)cc2c1	25.1µM*	i
O=C(Nc1ccc2c(c1)OCCO2)c1c(F)c(F)c(F)c(F)c1F	1.3%	>57
CC1CCN(CC(=O)N2c3ccccc3Sc3cc4ccccc4cc32)CC1	1.5%[11.4 µM]	.
CCc1cccc(CC)c1N(COC)C(=O)Cn1c(CO)nc2ccccc21	2.0%	>57
CC(=O)Nc1ccc(-c2nc(C)c(C(C)=O)n2O)cc1	-24.0%	6.59*
CC(C)CNc1nc(N)[nH]c(=O)c1NC=O	1.7%[11.4 µM]	.
CN(C)S(=O)(=O)c1cccc(C(=O)NCCc2ccccc2)c1	12.6µM*	i

Screening results: PubChem BioAssay, National Center for Advancing Translational Sciences (NCATS)
